# Assay results from the supplement of paper PMC6555819.
# System: RXRa DBDmut IVT, anti-RXR (DBD mutation: RXRa K156A/R161A, NR concentration 90 nM)
# Test: PBM binding z-score (relative to random genomic background probes); higher = stronger binding; sequences stand for … in GC…GCGATTGACAGCGTAGAATGAAGG
# How it was run: (§1)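 Binding z-scores were set against random background probes. The data came from custom Agilent 4×180K protein-binding microarrays carrying double-stranded probes with 34-nt variable regions, incubated 1 h with ligand-free nuclear receptor dimers. Partner-specific antibodies detected binding, and scanned fluorescence was regression-normalized.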
row,Sequence,PBM binding z-score
1,ACTCGGAGTACAAAGGTCAGAGCTACGCCAGTGA,2.11
2,GCTCGCAGGACAAGGTCAGAGCTTTGTCCGTAGA,0.16
3,ATCGAAAGGTCGAAGGTGAGTATCCCCACCCGAA,0.658
4,GTACCAAGGTGAATAGGTCGTTGAGGAGTAGGCG,-0.482
5,CCTACTGGGCCAAAAAGGTCATTGGTGCCGATAA,0.562
6,ACTATTAGTTGAGACGAGGGGAACCGATAGGTTG,0.612
7,TCAGACAGGTGAAGGTAACTTAGGTACGCAGTCG,1.19
8,GCCAGCAGGCCATTTGGGTCACTCAATGACGGGC,-0.31
9,GCTATTAGTTGAAAGGGCAACTGAATGATTCTCG,0.912
10,TAGCCTAGGTCAAATCGGGCCAGTATACGCTATA,0.997
11,CAAACTAGGTCATCGGAAGGTCAAAGTCCGCATG,2.25
12,GGAACTAGGGCATTCGAGTTGATAGCATGGCGAT,0.774
13,TCTTGAAGATCAACAGGAGGTTAAGAAAGATCGA,0.56
14,ACAGACAGGTGAGTGAAGGTATCTCAGCTGGACG,-0.121
15,CAAACTAGGTCAAGCTCAAAGTCGGTTTGTGCCA,1.53
16,AATACAGGGTCATCGTAGCCCAGAGTACGCACAG,3.46
17,CCTGCTAGGTCATGGTAAGCTAATCTACAGTATG,1.84
18,GCTAGCAGGCCATTTGGGTCACTCAGTGACGGGC,0.0208
19,TCAGACAGGTGAAGATAACTCAGGTACGCAGTCG,1.15
20,CCAGACAGGTGAGAAGGTAACTTAGCCTCGATTA,-0.104

row,Sequence,PBM binding z-score
1,TAGCCTAGGTCATGCGGTCCAGTATAGTGTCGGC,1.05
2,ACTAGTTGGTCAGCGGAGGTCACACACAATTCGG,0.9
3,TGAATGAGGTTAAAGATCACGGAACGTGGCGTCG,0.843
4,TATACAGGGTCAAAGGCCAGGGTACGAATGTCGA,2.73
5,CCTTACGGGACACGAGGTTATAGCACGACGAGCG,-0.0752
6,CTACCAAGGTGAACAAGGTCGTTGAATACTATTC,1.24
7,CCGACTGGGACAAGGTTACCATAACGCACAGCCA,-0.018
8,CCTAGTTGGTCAAGTTCACACACGCTATAGGTAC,3.31
9,ATTAGCAGGCCAAGTTTGGGTCACTCAAACAAAG,0.00898
10,GATACAGGGTCACGGCCAGAGTACGCGTATTGAT,2.92
11,GCTAGCAGGCCATTTGGGTCGCTCAATGACGGGC,-0.286
12,TCTAGCAGGCCAGAGGCTCACTCAAGAGGTACGG,-0.462
13,ATCGAAAGGTCGAAGCTGAGTATACCCACCCGAA,1.42
14,CATTCAGGGTCAGCTAGGCCAGAGTAGGGACGGC,2
15,TTTGCTAGGTCAGTTGGTCAGCTAACGAGCTGCC,0.279
16,ACAGACAGGTGCTGAAGGTAACTCAGGCTATCAT,-0.376
17,AGAAGGAGGTTAAGATCAGGGAAACAGAATACAT,0.0542
18,AGAATGAGGTTAAGATCAGGCAAACAGAATACAT,0.944
19,CCTACTGGGCCAACGTCATTGATCAGTCAAAGCA,-0.651
20,GCTAGCAGGCCGTTTGGGTCACTCAATGACGGGC,-0.318

# System: RXRa homodimer (NR concentration 180 nM)
# Test: as above
# How it was run: as §1
row,Sequence,PBM binding z-score
1,ACTCGGAGTACAAAGGTCAGAGCTACGCCAGTGA,5.37
2,GCTCGCAGGACAAGGTCAGAGCTTTGTCCGTAGA,2.1
3,ATCGAAAGGTCGAAGGTGAGTATCCCCACCCGAA,4.73
4,GTACCAAGGTGAATAGGTCGTTGAGGAGTAGGCG,1.63
5,CCTACTGGGCCAAAAAGGTCATTGGTGCCGATAA,4.92
6,ACTATTAGTTGAGACGAGGGGAACCGATAGGTTG,0.177
7,TCAGACAGGTGAAGGTAACTTAGGTACGCAGTCG,1.14
8,GCCAGCAGGCCATTTGGGTCACTCAATGACGGGC,0.736
9,GCTATTAGTTGAAAGGGCAACTGAATGATTCTCG,1.25
10,TAGCCTAGGTCAAATCGGGCCAGTATACGCTATA,3.31
11,CAAACTAGGTCATCGGAAGGTCAAAGTCCGCATG,5.58
12,GGAACTAGGGCATTCGAGTTGATAGCATGGCGAT,0.131
13,TCTTGAAGATCAACAGGAGGTTAAGAAAGATCGA,1.25
14,ACAGACAGGTGAGTGAAGGTATCTCAGCTGGACG,0.228
15,CAAACTAGGTCAAGCTCAAAGTCGGTTTGTGCCA,2.55
16,AATACAGGGTCATCGTAGCCCAGAGTACGCACAG,6.57
17,CCTGCTAGGTCATGGTAAGCTAATCTACAGTATG,2.62
18,GCTAGCAGGCCATTTGGGTCACTCAGTGACGGGC,0.754
19,TCAGACAGGTGAAGATAACTCAGGTACGCAGTCG,1.13
20,CCAGACAGGTGAGAAGGTAACTTAGCCTCGATTA,0.246

row,Sequence,PBM binding z-score
1,TAGCCTAGGTCATGCGGTCCAGTATAGTGTCGGC,2.94
2,ACTAGTTGGTCAGCGGAGGTCACACACAATTCGG,3.77
3,TGAATGAGGTTAAAGATCACGGAACGTGGCGTCG,5.25
4,TATACAGGGTCAAAGGCCAGGGTACGAATGTCGA,7.42
5,CCTTACGGGACACGAGGTTATAGCACGACGAGCG,1.19
6,CTACCAAGGTGAACAAGGTCGTTGAATACTATTC,1.98
7,CCGACTGGGACAAGGTTACCATAACGCACAGCCA,1.19
8,CCTAGTTGGTCAAGTTCACACACGCTATAGGTAC,2
9,ATTAGCAGGCCAAGTTTGGGTCACTCAAACAAAG,0.882
10,GATACAGGGTCACGGCCAGAGTACGCGTATTGAT,7.78
11,GCTAGCAGGCCATTTGGGTCGCTCAATGACGGGC,-0.42
12,TCTAGCAGGCCAGAGGCTCACTCAAGAGGTACGG,-0.277
13,ATCGAAAGGTCGAAGCTGAGTATACCCACCCGAA,4.13
14,CATTCAGGGTCAGCTAGGCCAGAGTAGGGACGGC,5.08
15,TTTGCTAGGTCAGTTGGTCAGCTAACGAGCTGCC,0.82
16,ACAGACAGGTGCTGAAGGTAACTCAGGCTATCAT,-0.0891
17,AGAAGGAGGTTAAGATCAGGGAAACAGAATACAT,1.96
18,AGAATGAGGTTAAGATCAGGCAAACAGAATACAT,2.49
19,CCTACTGGGCCAACGTCATTGATCAGTCAAAGCA,-0.328
20,GCTAGCAGGCCGTTTGGGTCACTCAATGACGGGC,0.67
